Experimental findings from PubChem BioAssay (NCI) are described below.

About 83,000 compounds went through this panel and 20% of them were active in at least one assay; those are over-represented in the sample as a whole.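 Note: values are percent growth. 100 is the growth of untreated cells, values between 100 and 0 indicate rising inhibition; between -100 and 0 indicates cell death.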 The source made the active and inactive calls.

The test system of this test is RPMI-8226 leukemia. Briefly: NCI-60 one-dose screen, 48 h (100 = growth as untreated, 0 = no growth, -100 = all killed). The settings on record: 10 µM unless noted. The method, then:
Growth inhibition of the RPMI-8226 human tumor cell line is measured as a screen for anti-cancer activity. Cells are grown in 96 well plates and exposed to the test compound for 48 hours. Compounds are tested at a single concentration, which is 10^-5 M for most compounds. The reported endpoint is percent growth (GI% or GIPRCNT), where numbers from 0 - 100% represent growth inhibition, and numbers from -100% - 0 represent cell death. For example, a value of 40 represents 60% growth inhibition. A value of 0 means no net growth occurred over the course of the experiment. A value of -40 indicates 40% of cells at the beginning of the experiment died by the end of the experiment. A value of -100 means all cells are dead at the end of the experiment.
NCI-60 Human Tumor Cell Lines Screen was performed using the standard one-dose NCI protocol, which is described in more detail at https://dtp.cancer.gov/discovery_development/nci-60/default.htm.
Compounds with GIPRCNT values below 10 were considered active. Activity score was based on GIPRCNT using the following formula: […]
Score is 0 for GIPRCNT values of 100 or above, 50 for GIPRCNT values of 0, and 100 for GIPRCNT values of -100.
With `CCN(CC)C(=O)C[N+](C)(C)CCOC(c1ccccc1)c1ccccc1`, the growth is 114% (inactive).
Regarding `CN1CCN(c2nc(NCCNc3ccnc4cc(Cl)ccc34)c3ccccc3n2)CC1`, the growth is 3.82% (active).
The value for `Nc1nc(Nc2ccccc2)c(C=Nc2ccccc2)c(=O)[nH]1` was 94.8% (inactive); that for `CC[C@H](Nc1ncnc2nc[nH]c12)c1nc2cccc(F)c2c(=O)n1-c1ccccc1` was 78.9% (inactive); that for `CCc1nc2cc(F)c(/C=C/C(=O)NO)cc2c(=O)n1CCc1ccccc1` was 11% (inactive).
`c1ccc2c(c1)CCN(NCCN1CCCC1)C2`: the growth is 95.5% (inactive).
Take `CCCCCCCC12Cc3ccccc3C1=Nc1c(c3ccccc3n1C)C2=O` (stereo not given): the growth was 91.8% (inactive).
As to `Cc1ccc(F)c(NC(=O)Nc2ccc(-c3cccc4[nH]nc(N)c34)cc2)c1`, the growth is 9.63% (active).
For `OCCNC(=S)Nc1ccc(-c2nc(N3C[C@H]4CC[C@@H](C3)O4)c3cccn3n2)cc1`, the growth is 5.44% (active).
Regarding `ClCc1ccc(-c2ccc(Cn3cnc4nc(Cl)nc(Cl)c43)cc2)cc1`, the growth was -55.8% (active).
For `Cc1nc2ccc(-n3ncc(C(=O)c4cc5ccccc5[nH]4)c3N)cc2[nH]1`, the growth is 45.2% (inactive).
`CCN(CCO)CCCOc1ccc2c(Nc3cc(CC(=O)Nc4cccc(F)c4)[nH]n3)ncnc2c1`: the growth was 72.5% (inactive).
For `Cc1nc(NC(=O)N2CCC[C@H]2C(N)=O)sc1-c1ccnc(C(C)(C)C(F)(F)F)c1`, the growth was 48.7% (inactive).
For the compound `CCN(CC)Cc1cc(Nc2cc(C(F)(F)F)c(C#N)c3nc4ccccc4n23)ccc1O`, the growth was 0.326% (active).
As to `CS(=O)(=O)N1CCN(Cc2cc3nc(-c4cccc5[nH]ncc45)nc(N4CCOCC4)c3s2)CC1`, the growth is 25% (inactive).
The value for `C=CC(=O)Nc1cccc(Oc2nc(Nc3ccc(N4CCN(C)CC4)cc3)nc3ccsc23)c1` was -29.8% (active); that for `C[C@@H]1COCCN1c1cc(C2([S@](C)(=N)=O)CC2)nc(-c2ccnc3[nH]ccc23)n1` was 32.4% (inactive).
`CC(C)(C)c1nc(-c2cccc(NS(=O)(=O)c3c(F)cccc3F)c2F)c(-c2ccnc(N)n2)s1`: the growth is 75.5% (inactive).
`C=CC(=O)Nc1cccc(Nc2nc(Nc3ccc(N4CCN(C(C)=O)CC4)cc3OC)ncc2C(F)(F)F)c1`: the growth was 16.8% (inactive).
For the compound `CCS(=O)(=O)N1CCN(c2ccc(Nc3ncc(C(N)=O)c(NC4CC4)n3)cc2)CC1`, the growth is 62.2% (inactive).
On to `Cn1cnc2c(F)c(Nc3ccc(Br)cc3Cl)c(C(=O)NOCCO)cc21`, for which the growth was 69.9% (inactive).
In the case of `Cn1cc(-c2ccc(F)c(C(F)(F)F)c2)nc1C1CCN(c2ncnc3[nH]ncc23)CC1`, the growth was 82.3% (inactive).
With `C[C@@]1(C(=O)Nc2ccc(F)nc2)CCCN1c1nc(Nc2cc(C3CC3)[nH]n2)c2cccn2n1`, the growth is 62.1% (inactive).
With `COc1ccc(Nc2ncccc2NC(=O)c2cn(Cc3cccc(Oc4ccccc4)c3)nn2)cc1`, the growth is 86% (inactive).
Take `COC(=O)CCCNc1c(-c2c(O)c(O)cc3c(O)c(-c4c(C)cc5c(-c6nc7ccccn7c6NCCCC(=O)OC)c(O)c(O)cc5c4O)c(C)cc23)nc2ccccn12`: the growth is 22.5% (inactive).
Consider `COc1ccc2c(CCCc3ccc(Cl)cc3Cl)c3[n+](cc2c1OC)CCc1cc2c(cc1-3)OCO2`, for which the growth was -24.5% (active).
As for `COc1cc(N2CCC(N(C)C)CC2)ccc1Nc1ncc(Cl)c(Nc2ccccc2P(C)(C)=O)n1`, the growth was 27.9% (inactive).
The value for `O=C(Cc1ccccc1)Nc1nnc(NC2CCN(c3nnc(NC(=O)Cc4ccccc4)s3)CC2)s1` was 58.9% (inactive); that for `O=C(N/N=C/c1ccc(Cl)cc1)c1cc(-c2cc3ccccc3o2)nn1-c1ccccc1` was 47.6% (inactive); that for `C[C@@H](Nc1cc(F)cc(F)c1)c1cc(C(=O)N(C)C)cc2c(=O)cc(N3CCOCC3)oc12` was 84.4% (inactive).
Regarding `Fc1ccc(NCc2cn(-c3ccccc3)nc2-c2ccc(OCc3ccccc3)cc2)cc1Cl`, the growth was 98% (inactive).
The value for `COc1ccc2c(c1)cn1c3ccc(O)cc3nc(N)c21` was 25.4% (inactive); that for `N#Cc1c(NC(=O)c2ccco2)[n+]([O-])c2cc(F)c(F)cc2[n+]1[O-]` was 17.8% (inactive).
Regarding `N#CCNC(=O)c1ccc(-c2ccnc(Nc3ccc(N4CCOCC4)cc3)n2)cc1`, the growth is 27.3% (inactive).
`COC(=O)[C@H](Cc1ccccc1)NC(=O)[C@@H](OC)[C@@H]1Cc2cc3cc(OC4CC(OC5CC(O)C(O)C(C)O5)C(O)C(C)O4)c(C)c(O)c3c(O)c2C(=O)[C@H]1OC1CC(OC2CC(OC3CC(C)(O)C(O)C(C)O3)C(O)C(C)O2)C(O)C(C)O1` (stereo not given in full): the growth was -16.5% (active).
`COc1ccc(C2CC(=O)c3c(O)c(OC)c(OC)c(OC)c3O2)cc1O` (stereo not given): the growth was 34.3% (inactive).
The value for `C1=C\COCc2cc(ccc2OCCN2CCCC2)Nc2nccc(n2)-c2cccc(c2)COC/1` was -32% (active).
For the compound `COc1cc2nccc(Oc3ccc(NC(=O)Nc4cc(C)on4)c(Cl)c3)c2cc1OC`, the growth was 21% (inactive).
The value for `COc1cc2ncnc3c2cc1OCCCCCN(C)Cc1ccc(Br)cc1N3` was 64.1% (inactive).
As for `N[C@@H]1CCCN(c2c(/C=C3\SC(=O)NC3=O)cccc2-c2ccccc2)C1`, the growth is 13% (inactive).
